An excerpt weighted towards active compounds, which were near 3.6% of everything screened.
KKLEB tox: reduces viability of KKLEB cystic fibrosis airway cells | KKLEB CF airway cells viability, ATPlite luminescence, overnight; hits give low values; cells stimulated with P. aeruginosa culture filtrate | activity change (cytotoxicity), % at 5 µM | actives 0.36% (n = 360,000) | AID 602141;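 active = corrected activity change at or below -50% at 5 µM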
LGR2 antag: inhibitors of bursicon-induced Drosophila LGR2 receptor cAMP signaling. actives 0.35% (n = 380,000). HEK293 LGR2, CRE-luciferase, bursicon-stimulated, 4 h. AID 720647. inhibition, % at 9.99 µM;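 active = drop in luminescence signal, shown as inhibition above about 50% in the replicate tests, limit read from the data, passing the limit was not always enough; inconclusive = probably only some replicates passing the limit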;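 note: agonist challenge used bursicon conditioned medium at about half maximal strength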
Peg3 prom inh-1: Peg3 promoter activity inhibition; HeLa PEG-Prom luciferase reporter, luminescence, overnight; inhibition, % at 20 µM; actives 1.7% (n = 360,000); AID 588405;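 active = inhibition of at least 50% at 20 µM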
Mdm2-MdmX inh: human Mdm2/MdmX binding inhibition. O15151+Q00987. SaOS-2 split-luciferase Mdm2/MdmX complementation, luminescence. inhibition, % at 8 µM. actives 3% (n = 330,000). AID 485346;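 active = inhibition of at least 50% at 8 µM in the primary screen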
Target sequence (O15151 whole entry, looked up): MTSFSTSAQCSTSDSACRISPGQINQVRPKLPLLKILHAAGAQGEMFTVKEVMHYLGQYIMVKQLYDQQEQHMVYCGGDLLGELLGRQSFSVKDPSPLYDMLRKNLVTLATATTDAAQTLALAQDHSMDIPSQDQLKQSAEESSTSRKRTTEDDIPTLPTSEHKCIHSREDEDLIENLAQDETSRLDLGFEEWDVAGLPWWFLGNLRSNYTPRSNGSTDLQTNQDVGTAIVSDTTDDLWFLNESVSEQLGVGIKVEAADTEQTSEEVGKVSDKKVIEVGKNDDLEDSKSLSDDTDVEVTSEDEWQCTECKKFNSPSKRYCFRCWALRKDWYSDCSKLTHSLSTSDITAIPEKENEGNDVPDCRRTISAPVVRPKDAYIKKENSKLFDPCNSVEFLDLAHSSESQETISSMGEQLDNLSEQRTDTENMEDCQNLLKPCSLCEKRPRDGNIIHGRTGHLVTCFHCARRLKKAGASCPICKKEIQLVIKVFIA
Target sequence (Q00987 whole entry, looked up): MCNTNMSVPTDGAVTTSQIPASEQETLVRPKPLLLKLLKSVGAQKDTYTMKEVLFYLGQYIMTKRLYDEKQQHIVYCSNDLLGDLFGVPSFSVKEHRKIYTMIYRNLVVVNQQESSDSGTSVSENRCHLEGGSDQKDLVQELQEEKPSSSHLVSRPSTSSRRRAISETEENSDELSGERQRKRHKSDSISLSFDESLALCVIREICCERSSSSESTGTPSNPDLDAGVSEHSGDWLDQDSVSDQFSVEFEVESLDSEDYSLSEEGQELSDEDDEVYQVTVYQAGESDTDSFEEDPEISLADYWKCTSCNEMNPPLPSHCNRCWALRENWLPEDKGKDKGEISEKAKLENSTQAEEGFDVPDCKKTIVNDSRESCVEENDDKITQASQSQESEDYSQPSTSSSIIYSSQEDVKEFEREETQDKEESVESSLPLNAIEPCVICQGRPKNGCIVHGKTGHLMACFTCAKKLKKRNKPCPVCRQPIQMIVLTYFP
CF NFkB block: inhibitors of cystic fibrosis induced NF-kB; KKLEB NF-kB-GFP reporter, PAF-induced, GFP fluorescence overnight; inhibition, % at 5 µM; actives 0.86% (n = 360,000); AID 588850;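 active = at least 50% inhibition at 5 µM, scaled per plate between neutral and stimulator controls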;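 note: PAF is a Pseudomonas aeruginosa culture filtrate used as stimulus; plate controls were PAF-stimulated DMSO wells for no effect and unstimulated DMSO wells for full effect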
HSP90 refold inh: blocks HSP90-mediated luciferase refolding in reticulocyte lysate; Rabbit reticulocyte lysate, luciferase refolding luminescence, 3 h; inhibition, % at 5.6 µM; actives 0.91% (n = 290,000);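 active = inhibition above the screen-wide mean plus 3 SD, computed separately per campaign, cut at about 16% in these data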;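 note: 0% = DMSO wells and 100% = 60 µM geldanamycin wells; inhibitors lower the luminescence because luciferase stays unfolded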
Mdm2-MdmX conf: confirmation of human Mdm2/MdmX interaction inhibitors. Mdm2-MdmX binding, luminescent assay. inhibition, % at 8 µM. AID 489028. actives 55% (n = 10,000). shares compounds with Mdm2-MdmX inh
FLuc counter: full-length luciferase inhibition in Mdm2/MdmX counter-screen; shares compounds with Mdm2-MdmX inh; SaOS-2 full-length luciferase counterscreen, luminescence; inhibition, % at 8 µM; actives 77% (n = 6,200); AID 504607;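 active = mean inhibition at 8 µM reaching about 37%, which flags the compound as non-specific, limit read from the data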;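 note: p53-null SaOS-2 cells with luciferase driven by a doxycycline-inducible promoter; compound on cells about two nights before reading with doxycycline added after day one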
Peg3 prom inh-2: Peg3 promoter inhibition confirmation; shares compounds with Peg3 prom inh-1; HeLa PEG-Prom luciferase reporter, luminescence, overnight; inhibition, % at 20 µM; actives 84% (n = 1,300); AID 602417;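 active = at 20 µM dose, 40% or more inhibition averaged across four replicates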
CF NFkB inh conf: CF NF-kB inhibition confirmation, single concentration | shares compounds with CF NFkB block | KKLEB CF airway cells, PAF-induced NF-kB-GFP fluorescence, overnight | inhibition, % at 5 µM | actives 64% (n = 1,300);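 note: stimulus PAF is a Pseudomonas aeruginosa filtrate and not platelet activating factor; plate controls were DMSO wells with stimulus for no effect and unstimulated DMSO wells for full effect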
Active calls of the source: *; ? = inconclusive; · = not tested or not shown. Cut-off read from the data, not from the text of the source, unless noted: active = inhibition above about 40%; inactive = the rest.

SMILES | KKLEB tox | LGR2 antag | Peg3 prom inh-1 | Mdm2-MdmX inh | CF NFkB block | HSP90 refold inh | Peg3 prom inh-2 | others
O=C1C=CC(=O)C2C1C1(Cl)C(Cl)=C(Cl)C2(Cl)C1(Cl)Cl (centres undefined) | -0.8 | 5.3 | 65.4* | · | 54.3* | · | · | CF NFkB inh conf=30.9
COc1cccc(C(c2nnnn2-c2c(C)cccc2C)N2CCC(n3c(=O)[nH]c4ccccc43)CC2)c1OC (centres undefined) | -6.1 | 29.9 | 57.5* | · | 20.1 | · | 41.9*
CC[n+]1c(-c2ccccc2)c2cc(N)ccc2c2ccc(N)cc21 | 0.1 | 38.7 | 55.3* | · | -66.5 | · | 87.3*
C/C=C/c1ccc(C2[C@@H]3CN(C(=O)C4CCC4)C[C@H]2N3)cc1 (some centres undefined) | · | -1.9 | · | · | · | · | ·
Cc1ccccc1C(=O)N1Cc2cnnn2-c2ccccc2C1C#N (centres undefined) | 14.3 | 8.3 | -15.1 | · | -7.6 | · | ·
Cc1cccc(S(=O)(=O)N2[C@@H]3Cn4c(ccc(-c5cccc(F)c5)c4=O)[C@H]2[C@@H](C(=O)O)[C@@H]3CO)c1 | · | 21.0 | · | · | · | · | ·
CCOC(=O)c1c(-n2c(C)cc(C=C3C(=O)NC(=S)NC3=O)c2C)sc2c1CCCC2 | 4.6 | · | 108.8* | -5.7 | 34.4 | 0.1 | 62.2*
O=C1NC(=S)N(c2ccccc2)C(=O)/C1=C/c1ccco1 | 3.7 | -3.8 | 9.3 | -10.2 | 2.9 | 6.6 | ·
O=C(Cc1ccccn1)N1CC2(C1)[C@@H](c1ccccc1)[C@@H](CO)N2Cc1ccccn1 | · | 10.5 | · | · | · | · | ·
COc1ccc2c(c1)[nH]c1c(C)nccc12 | 5.8 | 34.7 | 18.1 | 89.6* | 57.3* | · | · | Mdm2-MdmX conf=90.5*;FLuc counter=22.6;CF NFkB inh conf=82.9*
C=C1C(C)C2C(Cc3ccccc3)NC(=O)C23OC(=O)/C=C/C(O)CCCC(C)C/C=C/C3C1O (centres undefined) | -29.0 | 7.7 | 57.5* | · | 75.6* | · | · | CF NFkB inh conf=97.5*
CCCCCn1c(=O)c(C(=O)Nc2ncccc2C)c(O)c2ccccc21 | -12.1 | · | 20.7 | 18.1 | 3.8 | -0.8 | ·
Cc1nc2ccccc2c(=O)n1-c1ccc(Cl)c(Cl)c1 | -5.1 | -8.4 | 5.2 | 2.3 | -2.3 | 0.2 | ·
COc1cc2c(cc1OC)-c1c(OC)c(OC)cc3c1C(C2)N(C)CC3 (centres undefined) | -4.0 | 5.6 | 10.9 | 43.7 | -111.0 | 6.3 | ·
COc1ccc(-n2c(/C=C/c3ccc(O)c(OC)c3)nc3ccccc3c2=O)cc1 | -26.9 | 6.8 | 55.5* | 44.4 | 33.4 | -0.1 | 68.8*
Cc1c(C(=O)c2cccc3ccccc23)c2cccc3c2n1[C@H](CN1CCOCC1)CO3 | -7.4 | 23.8 | 79.4* | 91.5* | 55.2* | · | · | Mdm2-MdmX conf=57.4*;FLuc counter=93.5*;CF NFkB inh conf=64.0*
CN1[C@H](CO)[C@H]2c3ccccc3NC[C@H]21 | · | -13.1 | · | · | · | · | ·
Cc1[nH]c2ccc(OC(F)(F)F)cc2c1CCNCc1cccc([N+](=O)[O-])c1 | -14.2 | 10.7 | 81.5* | 47.4 | 12.7 | 4.8 | 58.0*
COc1ccc(-n2nnnc2C(CCSC)N2CCC(n3c(=O)[nH]c4ccccc43)CC2)cc1 (centres undefined) | -23.7 | -2.8 | 56.5* | · | 80.7* | · | 42.4* | CF NFkB inh conf=69.8*
COc1ccc(C(c2nnnn2-c2ccc(OC)cc2)N2CCC3(CC2)C(=O)NCN3c2ccccc2)cc1 (centres undefined) | 0.1 | 9.3 | 30.9 | · | -9.2 | · | ·
COC(COC(N)=O)C1=C(N2CC2)C(=O)C(C)=C(N2CC2)C1=O (centres undefined) | -37.3 | 7.6 | 97.9* | · | 88.6* | · | 97.2*
COC(=O)[C@H]1[C@H](CO)[C@H]2Cn3c(ccc(-c4ccccc4F)c3=O)[C@@H]1N2C(=O)C1CC1 | · | -5.8 | · | · | · | · | ·
C[C@H]1CCCC(=O)CCC/C=C/c2cc(O)cc(O)c2C(=O)O1 | 10.1 | 34.4 | 18.1 | 21.8 | 51.4* | 6.7 | · | CF NFkB inh conf=58.2*
COC(=O)[C@H]1[C@H](CO)[C@H]2Cn3c(ccc(C4=CCCC4)c3=O)[C@@H]1N2CC1CCCCC1 | · | -9.3 | · | · | · | · | ·
COc1cccc(-c2ccc3n(c2=O)C[C@@H]2[C@@H](CO)[C@H](C(=O)O)[C@H]3N2Cc2ccccc2F)c1 | · | -0.6 | · | · | · | · | ·
SMILES | KKLEB tox | LGR2 antag | Peg3 prom inh-1 | Mdm2-MdmX inh | CF NFkB block | HSP90 refold inh | Peg3 prom inh-2 | others
CC=Cc1ccc2n(c1=O)C[C@@H]1[C@@H](CO)[C@H](C(=O)OC)[C@H]2N1S(=O)(=O)c1ccccc1C (mixture of isomers) | · | -9.8 | · | · | · | · | ·
CC1=CC2OC3CC4OC(=O)C=CC=CC(C(C)O)OCC(O)C(C)CC(=O)OCC2(CC1O)C4(C)C31CO1 (centres undefined) | -51.8* | 107.0* | 96.5* | · | 85.5* | · | 97.7*
COC(=O)[C@@H]1[C@@H](CO)[C@@H]2Cn3c(ccc(C4=CCCCC4)c3=O)[C@H]1N2C(=O)CC1CC1 | · | 2.0 | · | · | · | · | ·
CC(=O)c1c(C)n(C2CCCCC2)c2ccc(O)cc12 | -14.5 | 24.6 | 19.8 | 81.9* | 96.4* | -0.1 | · | Mdm2-MdmX conf=81.8*;FLuc counter=47.9*;CF NFkB inh conf=100.0*
CCCN1[C@@H]2Cn3c(ccc(-c4cccc(OC)c4)c3=O)[C@H]1[C@@H](C(=O)OC)[C@@H]2CO | · | -1.1 | · | · | · | · | ·
CCOC(=O)[C@]12Cc3cc(C)ccc3[C@H]1N(Cc1ccccc1)C(=O)c1ccccc12 | 15.4 | 27.1 | 65.1* | · | -24.5 | · | 33.7
COC(=O)C1=Nc2ccccc2/C1=C\c1c(O)n(-c2ccc(Br)cc2)c(=O)[nH]c1=O | 12.8 | · | 24.9 | · | 18.9 | -0.4 | ·
N#Cc1ccc(Cn2cc(C=O)c3ccccc32)cc1 | -0.7 | 17.1 | 73.6* | 10.9 | 6.8 | -3.4 | 60.6*
O=C(CN1CCOCC1)c1cccc2ccccc12 | -8.9 | · | 13.9 | 17.6 | 6.4 | 0.9 | ·
O=c1c2ccccc2nc(CSc2ncnc3nc[nH]c23)n1-c1ccc(Cl)c(Cl)c1 | -5.7 | 11.7 | 60.2* | 30.6 | 0.9 | -1.1 | 45.1*
CCCCn1nnnc1C(CCc1ccccc1)N1CCC(n2c(=O)[nH]c3ccccc32)CC1 (centres undefined) | -9.1 | 105.6* | 81.9* | · | 88.0* | · | · | CF NFkB inh conf=73.9*
COC(=O)[C@@H]1[C@@H](CO)[C@@H]2Cn3c(ccc(-c4cccc(F)c4)c3=O)[C@H]1N2C(=O)CC1CC1 | · | 7.5 | · | · | · | · | ·
CC[C@@H](O)C[C@H]1CCC[C@@]2(C[C@@H]3OC(=O)/C=C/[C@@](C)(O)[C@@H](O)[C@H](C)[C@@H](O)[C@H](OC4CCC(N(C)C)C(C)O4)[C@@H](O)[C@](C)(O)CCCCC/C=C/[C@@H]4CC(C)(C)O[C@@]4(O)C[C@H](O2)[C@H]3C)O1 (some centres undefined) | 8.2 | · | 89.2* | · | 27.8 | · | 92.5*
O=C(Cc1ccccn1)N1CCCCN2[C@H](CO)[C@H](c3ccc(-c4ccccc4F)cc3)[C@@H]2C1 | · | 1.9 | · | · | · | · | ·

Source: PubChem
